A selection: hits, their analogues and other compounds. The true share with any hit is near 19%.
KB-3-1 tox = qHTS assay for MDR1-selective chemotherapeutics: Primary screen using the parental adenocarcinoma cell KB-3-1. Potency, µM (doses to about 46.1 µM), hits mostly cytotoxic. KB-3-1 viability, CellTiter-Glo ATP luminescence, 72 h. 400,000 tested, 1.4% active. AID 1347075, 2019; also: nearly all actives have a fitted effect of over 60% in size
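Cytotoxicity measured as CellTiter-Glo luminescence after 72 h at 37 C. Compound titrations were pinned onto drug-naive KB-3-1 parental adenocarcinoma cells grown in DMEM with 10% FBS, and normalized data fitted to concentration-response curves.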
KB-V1 MDR tox = qHTS assay for MDR1-selective chemotherapeutics: Primary screen using the drug-selected MDR subline cells KB-V1 | KB-V1 MDR cells viability, CellTiter-Glo, 72 h | Potency, µM (series often up to 46.1 µM), usual class: cytotoxic | 400,000 tested, 3.4% active; also: nearly all actives have a fitted effect of over 60% in size
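Following 72 h at 37 degrees C with compound, KB-V1 cell viability was read by CellTiter-Glo luminescence, medium being phenol-red-free DMEM plus 10% FBS; concentration-response parameters came from normalized, curve-fitted qHTS data.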
DT40 TDP1 no CPT = qHTS for Inhibitors of human tyrosyl-DNA phosphodiesterase 1 (TDP1): qHTS in cells in absence of CPT; 420,000 tested, 15% active; DT40 Tdp1-/- hTDP1 cells, no CPT, ATP luminescence, 48 h; AID 686978, 2013; Potency, µM (top dose mostly 46.2 µM), inactives show top-dose activity change, negative = growth inhibition, usual class: inhibitors; also: nearly all actives have a fitted effect of over 55% in size
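Readout: luminescence from CellTiter-Glo after 30 min in the dark at RT. Cells: DT40 Tdp1-/- with stable hTDP1, 400/well. Exposure: compounds alone, ≥48 hr, 37 °C.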
HT1080-NT tox = qHTS for induction of synthetic lethality in tumor cells producing 2HG: qHTS for the HT-1080-NT fibrosarcoma cell line; HT-1080-NT fibrosarcoma viability, CellTiter-Glo ATP luminescence, 48 h; Potency, µM (doses to about 46.1 µM), for inactives: top-dose activity, negative = less viability, usual class: cytotoxic; 360,000 tested, 1.6% active;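 also: NT is the 2HG producing partner of a matched IDH1 knockdown line; 0% = DMSO-treated cells and -100% = media-only wells without cells; nearly all actives have a fitted effect of over 55% in size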
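A 48-hour cytotoxicity screen used HT-1080-NT cells plated 2 hours before compound delivery. ATP-based CellTiter-Glo luminescence measured viability, normalized to DMSO and no-cell controls.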
HT1080 IDH1KD tx = qHTS for induction of synthetic lethality in tumor cells producing 2HG: qHTS for the HT-1080-IDH1KD cell line; AID 686971, 2013; HT-1080 IDH1 knockdown viability, ATP luminescence, 48 h; Potency, µM (titrated, usually from 46.1 µM), inactives show at the highest dose activity, negative = toxicity, hits mostly cytotoxic; 360,000 tested, 2% active;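 also: 0% = DMSO wells and -100% = cell-free medium wells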
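IDH1KD HT-1080 cells, 750/well, RPMI + 5% FBS; compound pinned after 2 h settling; 48 h, 37 °C; CellTiter-Glo luminescence; % activity normalised to DMSO and no-cell wells; curves fitted, classed by r2 and efficacy.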
DT40 TDP1 CPT = qHTS for Inhibitors of human tyrosyl-DNA phosphodiesterase 1 (TDP1): qHTS in cells in presence of CPT; 420,000 tested, 12% active; Potency, µM (series often up to 46.2 µM), without a hit: at the highest dose activity change, negative = growth inhibition, actives largely listed as inhibitors; chicken DT40 Tdp1-/-;hTDP1 cells + 20 nM CPT, ATP luminescence, 48 h; also: nearly all actives have a fitted effect of over 55% in size
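Cell growth measured by CellTiter-Glo luminescence after a minimum 48 h, 37 C compound exposure with 20 nM CPT in Tdp1-knockout DT40 cells stably expressing hTDP1, seeded 400/well; qHTS titration format.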
Numbers without * were called inactive; [ ] = dose if it differs, or a comment. Calls follow the shape of the dose curve; as a rule, active = well fitted curve in the direction sought with a large enough effect; inconclusive = small, poorly fitted or top-dose-only effect, or another doubt; inactive = no such curve, though single readings can be large; an effect the other way counts as inactive or inconclusive. Unless noted, % is scaled to controls: 0 for no effect and ±100 for the full control effect; potency is read from the fitted curve at half-maximal effect.

How did COC(=O)C1=C(c2ccc(F)cc2OCc2ccccc2)C[C@@H]2CC[C@H]1N2C(=O)NCCOc1ccccc1 do in these assays?
KB-3-1 tox: inconclusive; KB-V1 MDR tox: inconclusive; DT40 TDP1 no CPT: 16.4µM*; HT1080-NT tox: 0.0%; HT1080 IDH1KD tx: 4.5%; DT40 TDP1 CPT: inconclusive

What do the screens show for `COC(=O)C1=C(c2ccc(F)cc2OCc2ccccc2)C[C@@H]2CC[C@H]1N2C(=O)NCc1cccc(C(F)(F)F)c1`?
KB-3-1 tox: inconclusive; KB-V1 MDR tox: inconclusive; DT40 TDP1 no CPT: 18.4µM*; HT1080-NT tox: -7.0%; HT1080 IDH1KD tx: -10.9%; DT40 TDP1 CPT: inconclusive

Results for CCN(CC)C(=O)c1ccc(NC(=O)COc2ccc(-c3nn(C)c(=O)c4ccccc34)cc2)cc1 ?
KB-3-1 tox: inconclusive; KB-V1 MDR tox: inconclusive; DT40 TDP1 no CPT: inconclusive; HT1080-NT tox: -17.0%; HT1080 IDH1KD tx: -13.9%; DT40 TDP1 CPT: 16.4µM*

Results for c1cc2c(cc1[C@H]1OC[C@@H]3[C@H]1CO[C@H]3c1ccc3c(c1)OCO3)OCO2 ?
DT40 TDP1 no CPT: -39.1%; DT40 TDP1 CPT: -45.4%

Results for O=C(Nc1ccon1)c1cccn(Cc2cccc(Cl)c2)c1=O ?
DT40 TDP1 no CPT: -0.9%; DT40 TDP1 CPT: -21.7%

How did C=C(Cl)CSC(=S)N(CC)CC do in these assays?
KB-3-1 tox: inactive; KB-V1 MDR tox: inconclusive; DT40 TDP1 no CPT: 3.26µM*; HT1080-NT tox: inconclusive; HT1080 IDH1KD tx: inconclusive; DT40 TDP1 CPT: 5.17µM*

Results for CN1CCc2cc3c(cc2C1O)OCO3 (stereo not given) ?
DT40 TDP1 no CPT: 2.6%; DT40 TDP1 CPT: 6.8%

What do the screens show for `CC1CC[C@@]2(OC1)OC1C(O)C3C4CC[C@H]5CC(O[C@@H]6O[C@@H](CO)[C@H](OC7OC(CO)C(O)C(OC8OCC(O)C(O)[C@H]8O)[C@@H]7O[C@@H]7OC(CO)[C@H](O)[C@@H](O[C@@H]8OC(CO)C(O)C(O)C8O)C7O)C(O)C6O)C(O)C[C@]5(C)C4CC[C@]3(C)C1C2C` (stereo not given in full)?
DT40 TDP1 no CPT: 1.3µM*; DT40 TDP1 CPT: 2.31µM*

Results for COc1ccc(S(=O)(=O)N2CCN(C(=O)c3ccc(COc4ccccc4)o3)CC2)cc1 ?
KB-3-1 tox: inconclusive; KB-V1 MDR tox: inconclusive; DT40 TDP1 no CPT: inconclusive; HT1080-NT tox: -16.8%; HT1080 IDH1KD tx: -13.6%; DT40 TDP1 CPT: inconclusive

How did CCc1ccc(C2C(C(=O)Nc3ccccc3OC)=C(C)Nc3nc(SCc4ccccc4)nn32)cc1 (stereo not given) do in these assays?
KB-3-1 tox: inactive; KB-V1 MDR tox: inactive; DT40 TDP1 no CPT: 3.66µM*; DT40 TDP1 CPT: 4.11µM*

Results for COC(=O)C1=C(c2ccc(F)cc2OCc2ccccc2)C[C@@H]2CC[C@H]1N2C(=O)N1CCCC1 ?
KB-3-1 tox: inactive; KB-V1 MDR tox: inactive; DT40 TDP1 no CPT: 5.8µM*; HT1080-NT tox: -9.7%; HT1080 IDH1KD tx: -5.8%; DT40 TDP1 CPT: 6.51µM*

What do the screens show for `COC(=O)c1cccc(NC(=O)c2ccc(S(=O)(=O)N(C)c3ccccc3OC)cc2)c1`?
KB-3-1 tox: inactive; KB-V1 MDR tox: inconclusive; DT40 TDP1 no CPT: 11.6µM*; HT1080-NT tox: -0.4%; HT1080 IDH1KD tx: -28.2%; DT40 TDP1 CPT: 16.4µM*

What do the screens show for `N#Cc1cc([N+](=O)[O-])ccc1NC(=O)c1cccn(Cc2cccc(F)c2)c1=O`?
KB-3-1 tox: inactive; KB-V1 MDR tox: inactive; DT40 TDP1 no CPT: -4.8%; DT40 TDP1 CPT: -18.5%

How did CN1C[C@@H](NS(=O)(=O)N(C)C)C[C@@H]2c3cccc4c3c(cn4C)C[C@H]21 do in these assays?
DT40 TDP1 no CPT: inconclusive; DT40 TDP1 CPT: -29.5%

How did O=c1cccc2n1CC1CC2CN2CCCCC12 (stereo not given) do in these assays?
DT40 TDP1 no CPT: 15.6%; DT40 TDP1 CPT: 4.1%

What do the screens show for `CN1Cc2cccnc2N(C)Cc2cc(Cl)ccc21`?
KB-3-1 tox: inconclusive; KB-V1 MDR tox: 16.4µM*; DT40 TDP1 no CPT: -18.3%; HT1080-NT tox: -0.6%; HT1080 IDH1KD tx: -5.3%; DT40 TDP1 CPT: inconclusive

Results for CC[C@@]1(C(=O)OC)N[C@H](CN(C)C(=O)c2ccc(C(C)(C)C)cc2)[C@@H]2C(=O)N(Cc3ccccc3)C(=O)[C@@H]21 ?
KB-3-1 tox: inactive; KB-V1 MDR tox: inconclusive; DT40 TDP1 no CPT: 16.4µM*; HT1080-NT tox: 14.3%; HT1080 IDH1KD tx: 3.4%; DT40 TDP1 CPT: inconclusive

What do the screens show for `CSCC[C@H](NC(=O)[C@H](Cc1ccccc1)NC(=O)CNC(=O)CNC(=O)[C@@H](N)Cc1ccc(O)cc1)C(=O)O`?
DT40 TDP1 no CPT: -2.3%[4.12 µM]; DT40 TDP1 CPT: -0.2%[4.12 µM]

How did CC(C)C[C@H]1C(=O)N2CCCC2[C@]2(O)O[C@](NC(=O)[C@@H]3C=C4c5cccc6[nH]cc(c56)CC4N(C)C3)(C(C)C)C(=O)N12 (stereo not given in full) do in these assays?
KB-3-1 tox: inactive; KB-V1 MDR tox: inactive; DT40 TDP1 no CPT: 16.4µM*; HT1080-NT tox: -24.5%; HT1080 IDH1KD tx: -22.5%; DT40 TDP1 CPT: inconclusive

How did O=C(Cc1ccccc1)N1CCN(Cc2ccc(F)cc2)CC1 do in these assays?
KB-3-1 tox: inactive; KB-V1 MDR tox: inactive; DT40 TDP1 no CPT: -11.1%; HT1080-NT tox: 2.0%; HT1080 IDH1KD tx: 11.7%; DT40 TDP1 CPT: 5.2%

How did OCC[N+]12CCC(CC1)C(C(O)(c1ccccc1)c1ccccc1)C2 (stereo not given) do in these assays?
KB-3-1 tox: inactive; KB-V1 MDR tox: inactive; DT40 TDP1 no CPT: -0.6%; HT1080-NT tox: 5.1%; HT1080 IDH1KD tx: 10.3%; DT40 TDP1 CPT: 7.4%

Results for CCCCN1CC(=O)N2[C@H]3c4cc(C)ccc4OC[C@@H]3[C@H](c3ccccc3)[C@]2(C)C1=O ?
KB-3-1 tox: inactive; KB-V1 MDR tox: inconclusive; DT40 TDP1 no CPT: inconclusive; HT1080-NT tox: 3.2%; HT1080 IDH1KD tx: 9.2%; DT40 TDP1 CPT: inconclusive

Screens (PubChem)
